Among all 5,500 compounds or so, about 2,000 (36%) were called active. Not shown: some 18% with an inconclusive outcome. Cut-off read from the data, not from the text of the source: active = normalized growth mostly below about 0.91 (no sharp cut-off); inconclusive = no clear call, values can overlap the other calls; inactive = mostly above about 0.92. This is one part of the list.
Assay: chemical genetic growth profiling, strain panel (AID 1159580);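 note: tested at 20 µM; growth read once vehicle control cultures reached saturation at 30 °C; 1 = growth at the plate median or of vehicle wells; lower values mean less growth of the strain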
Settings: growth OD
[1] = S. cerevisiae deletion strains, locus YAL013W, strain DEP1, active compounds read low
[2] = S. cerevisiae deletion strains, locus YBR229C, strain ROT2, active compounds read low
[3] = S. cerevisiae deletion strains, locus YDL101C, strain DUN1, active compounds read low
[4] = S. cerevisiae deletion strains, locus YDL134C, strain PPH21, active compounds read low
[5] = S. cerevisiae deletion strains, locus YDR150W, strain NUM1, active compounds read low
[6] = S. cerevisiae deletion strains, locus YEL061C, strain CIN8, active compounds read low
[7] = S. cerevisiae deletion strains, locus YGR078C, strain PAC10, active compounds read low
[8] = S. cerevisiae deletion strains, locus YHR030C, strain SLT2, active compounds read low
[9] = S. cerevisiae deletion strains, locus YHR087W, strain rtc3, active compounds read low
[10] = S. cerevisiae deletion strains, locus YJR075W, strain HOC1, active compounds read low
[11] = S. cerevisiae deletion strains, locus YLR039C, strain RIC1, active compounds read low
[12] = S. cerevisiae deletion strains, locus YLR058C, strain SHM2 (second series), active compounds read low
[13] = S. cerevisiae deletion strains, locus YLR085C, strain ARP6, active compounds read low
[14] = S. cerevisiae deletion strains, locus YLR262C, strain YPT6, active compounds read low
[15] = S. cerevisiae deletion strains, locus YML094W, strain GIM5, active compounds read low
[16] = S. cerevisiae deletion strains, locus YMR219W, strain ESC1, active compounds read low
[17] = S. cerevisiae deletion strains, locus YMR263W, strain SAP30, active compounds read low
[18] = S. cerevisiae deletion strains, locus YMR307W, strain GAS1, active compounds read low
[19] = S. cerevisiae deletion strains, locus YNL153C, strain GIM3, active compounds read low
[20] = S. cerevisiae deletion strains, locus YNL298W, strain CLA4 (second series), active compounds read low
[21] = S. cerevisiae deletion strains, locus YNL322C, strain KRE1, active compounds read low
[22] = S. cerevisiae deletion strains, locus YNR030W, strain Alg12, active compounds read low
[23] = S. cerevisiae deletion strains, locus YOL006C, strain TOP1, active compounds read low
[24] = S. cerevisiae deletion strains, locus YPL055C, strain LGE1, active compounds read low
[25] = S. cerevisiae deletion strains, locus YPL241C, strain CIN2, active compounds read low
[26] = S. cerevisiae deletion strains, locus YPR135W, strain CTF4, active compounds read low
[27] = S. cerevisiae strains, strain wild type, active compounds read low

Measured: normalized growth

CCc1cccc(C)c1NC(=O)N1CCN(C(=O)OC(C)(C)C)CC1
inactive: [1] 0.992 | [2] 0.99 | [3] 0.987 | [4] 1.01 | [5] 1.03 | [6] 1.01 | [7] 1 | [8] 1.01 | [9] 0.995 | S. cerevisiae deletion strains, locus YJR043C, strain POL32, active compounds read low 1 | [10] 0.988 | [11] 1.04 | [12] 0.99 | [13] 1 | [14] 0.984 | [15] 0.991 | [16] 0.984 | [17] 1.01 | [18] 1.05 | [19] 0.994 | [20] 1.02 | [21] 0.999 | [22] 1.01 | [23] 1.01 | [24] 0.987 | [25] 1.03 | [26] 1.01 | [27] 1

CC(N)=NCc1cccc(CN)c1
inactive: [1] 1.02 | S. cerevisiae deletion strains, locus YAL040C, strain CLN3, active compounds read low 1.01 | S. cerevisiae deletion strains, locus YCL061C, strain MRC1 (second series), active compounds read low 1.01 | [5] 1.01 | S. cerevisiae deletion strains, locus YDR363W, strain ESC2, active compounds read low 1.02 | S. cerevisiae deletion strains, locus YER002W, strain NOP16, active compounds read low 1.03 | [18] 1.03 | S. cerevisiae deletion strains, locus YNL175C, strain NOP13, active compounds read low 1.02 | S. cerevisiae deletion strains, locus YNL197C, strain WHI3, active compounds read low 1 | S. cerevisiae deletion strains, locus YNL224C, strain SQS1, active compounds read low 1 | S. cerevisiae deletion strains, locus YOR083W, strain WHI5 (second series), active compounds read low 0.996 | [25] 1.01

CCSC(SCC)[C@H](O)[C@@H](O)[C@H](O)CO
inactive: [1] 0.976 | [2] 0.992 | [3] 0.993 | [4] 1.01 | [5] 0.995 | [6] 0.998 | [7] 0.981 | [8] 0.939 | [9] 0.98 | [10] 0.994 | [11] 0.992 | [12] 0.993 | [13] 1.05 | [14] 0.904 | [15] 1.02 | [16] 1 | [17] 0.994 | S. cerevisiae deletion strains, locus YNL128W, strain TEP1, active compounds read low 1 | [19] 0.988 | [20] 0.988 | [21] 0.985 | [22] 0.992 | [23] 1.01 | [24] 1 | [25] 1.04 | [26] 0.922 | [27] 0.992

From PubChem BioAssay AID1159580 (chemical genetic matrix, 2015)
